CtBP-E1A inh: CtBP/E1A binding inhibition; AlphaScreen GST-E1A/His-CtBP binding, 1536-well; hits give low values; activity change, % (test concentration not listed); 340,000 compounds, 0.49% hits; AID 651724; in the data active = activity change below about -65%; inconclusive = mostly about -30% to -63%
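In 5 uL wells, 23 nL compound meets equimolar GST-E1A and His-CtBP (5X stock 125 nM each) for 2 h, 37 °C. Beads (5X, 50 ug/mL) then 1 h, 37 °C, dark.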
JMJD2A Tudor inh: JMJD2A Tudor domain (human) inhibition. O75164. AlphaScreen JMJD2A-Tudor / H3K4me3 peptide binding. Potency, µM (top dose mostly 114 µM), usual class: inhibitors. 390,000 compounds, 4.4% hits; also: nearly all actives have a fitted effect of over 50% in size
Six1-Eya2 blk: inhibitors of human Six1/Eya2 interaction | Q15475+O00167 | AlphaScreen GST-Six1/His-Eya2 binding, biochemical; hits give low values | activity change, % (no concentration beside the values) | 360,000 compounds, 0.56% hits | AID 651725; in the data active = activity change below about -65%; inconclusive = mostly about -30% to -63%
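Homogeneous AlphaScreen proximity assay pairing GST-Six1 with His-tagged Eya2 (added as 5X mix: 250 nM and 500 nM) in 50 mM Tris pH 8.0, 300 mM NaCl, 1 mM TCEP. Glutathione donor and nickel acceptor beads; 1 h, 37 °C, dark.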
G9a inh: inhibitors of human histone lysine methyltransferase G9a. AID 504332. 350,000 compounds, 8.8% hits. G9a H3K9 monomethylation, AlphaScreen, 2 h. Potency, µM (doses to about 102 µM), usual class: inhibitors; also: nearly all actives have a fitted effect of over 75% in size
Target sequence (Q96KQ7 913-1193 limits assumed): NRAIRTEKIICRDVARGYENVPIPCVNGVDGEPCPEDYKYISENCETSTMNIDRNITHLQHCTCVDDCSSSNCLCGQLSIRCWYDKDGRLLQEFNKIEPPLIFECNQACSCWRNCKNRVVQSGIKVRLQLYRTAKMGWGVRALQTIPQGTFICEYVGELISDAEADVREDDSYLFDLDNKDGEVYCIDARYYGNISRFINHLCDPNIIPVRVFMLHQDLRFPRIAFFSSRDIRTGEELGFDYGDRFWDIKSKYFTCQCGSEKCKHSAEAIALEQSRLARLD
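G9a (20 nM) preincubated 15 min RT with compounds, then 500 nM biotinylated H3K9 peptide and 20 uM SAM added; 2 h RT reaction. Monomethyl-H3K9 product detected by AlphaScreen with anti-H3K9me1 antibody, streptavidin donor and anti-rabbit IgG acceptor beads.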
HP1b chromo inh: HP1-beta chromodomain-methylated histone interaction inhibition; Potency, µM (doses to about 114 µM), most hits filed as inhibitors; AlphaScreen HP1-beta / biotin-H3K9me3 peptide binding; P83916; 390,000 compounds, 0.56% hits; also: nearly all actives have a fitted effect of over 70% in size
Target sequence (P83916 whole entry, looked up): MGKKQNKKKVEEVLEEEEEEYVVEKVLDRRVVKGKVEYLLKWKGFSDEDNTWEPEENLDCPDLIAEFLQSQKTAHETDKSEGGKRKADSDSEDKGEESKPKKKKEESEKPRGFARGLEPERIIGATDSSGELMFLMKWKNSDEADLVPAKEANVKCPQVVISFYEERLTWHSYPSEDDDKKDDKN
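Compound inhibition of the preformed complex between 50 nM HP1-beta and 50 nM biotinylated H3K9me3 peptide was read by AlphaScreen. Buffer was PBS pH 7.4 with 0.01% Tween-20. Incubations ran 30 min at room temperature, with 10 ug/mL donor/acceptor beads.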
BAZ2B inh: inhibitors of human BAZ2B bromodomain | AlphaScreen BAZ2B-H3K14Ac peptide displacement | 360,000 compounds, 4.4% hits | Potency, µM (top dose mostly 114 µM), most hits filed as inhibitors; also: nearly all actives have a fitted effect of over 60% in size
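In this displacement format the biotinylated H3(5-23) peptide acetylated at Lys14 serves as ligand at 50 nM, with BAZ2B at 50 nM in PBS pH 7.4 containing 0.01% Tween-20. Donor and acceptor beads are 10 ug/mL final.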
A number is an active result; 0 = inactive; ? = inconclusive; - = not tested or not shown; [ ] = remark or other dose. In the library only some 10% were active in any assay of this set; here they are far more common. Unless noted, calls follow the shape of the dose curve; as a rule, active = well fitted inhibition curve with a large enough effect; inconclusive = small, poorly fitted or top-dose-only effect; inactive = no such curve, though single readings can be large or run the other way.

SMILES	CtBP-E1A inh	JMJD2A Tudor inh	Six1-Eya2 blk	G9a inh	HP1b chromo inh	BAZ2B inh
Oc1ccc(NC(=S)Nc2ccccc2)cc1	0	0	0	50.1µM	0	0
O=C(Cc1nn[nH]n1)NCc1ccccc1Cl	0	0	0	0[12.7 µM]	0	50.1µM
O=C(CCSCCc1ccccn1)Nc1ccccc1C(F)(F)F	-	0	-	0	0	0
O=C(COC(=O)C1(c2ccc(F)cc2)CCCC1)NCc1ccco1	0	50.1µM	0	?	0	0
Cc1ccc(NC(=O)CCC(=O)c2ccc(Cl)s2)nc1	-	0	0	0[12.7 µM]	0	56.2µM
O=C1N(Cc2cccnc2)C[C@@H]2C[C@@H](c3cccc(Oc4ccccc4)c3)N3CCC[C@@]123	0	0	0	13µM	0	?
CCOC(=O)c1c(S(=O)(=O)N2CCCC(C(=O)Nc3ccc(C)cc3C)C2)c(C)n(CC)c1C (stereo unspecified)	-	0	-	0	0	0
COc1ccc(CNC(=O)COC(=O)c2ccc(F)c(S(=O)(=O)N3CCOCC3)c2)cc1	0	0	0	-	0	-
CCOc1ccccc1C1CC(=O)NC(SCC(=O)Nc2nccs2)=C1C#N (stereo unspecified)	0	0	0	14µM	0	0
O=C(NC1CCCCCC1)C(=S)N1CCCC1	0	0	0	-	0	0
COc1ccc(N2CCN(C(=O)C3CC(O)CN3S(=O)(=O)c3ccc([N+](=O)[O-])cc3)CC2)cc1 (stereo unspecified)	0	0	0	45µM	0	0
O=C(C[C@H]1CC[C@@H]2[C@H](COC[C@H](O)CN2Cc2cccc(C(F)(F)F)c2)O1)NCCc1ccccc1	0	-	0	-	-	-
CCOC(=O)C1CCN(S(=O)(=O)c2ccc(CC)cc2)CC1	0	40µM	0	0	0	0
Oc1ccc2ccccc2c1CN1CCCCC1	0	0	0	-	0	-
COc1ccccc1NC(=O)c1c(NCc2ccc(C)o2)sc2c1CCC(C)C2 (stereo unspecified)	-	?	-	8.91µM	0	0
O=C(O)c1cccc(-n2cccc2/C=C2/SC(=O)N(CC(=O)N3CCCC3)C2=O)c1	0	40µM	?	45µM	?	50µM
Cc1ccccc1NC(=O)c1ccc(CNS(=O)(=O)c2ccc3c(c2)C(C)(C)C(=O)N3C)cc1	-	0	-	0	0	0
CCOc1ccccc1NC(=O)c1cc(S(=O)(=O)N2CCOCC2)cn1C	-	0	-	0	0	0
Cc1[nH]n(-c2ccccc2)c(=O)c1C(c1cc(Cl)ccc1O)c1c(C)[nH]n(-c2ccccc2)c1=O	-	45µM	-	?	?	?
Cc1cccc(C)c1NC(=O)CC(NCc1ccco1)C(=O)O (stereo unspecified)	0	20µM	0	0[12.7 µM]	0	0
S=C(Nc1cccnc1)Nc1cccc2cnccc12	0	0	0	35µM	0	-
CCc1cccc2c(C(=O)CSc3nnc(C4CC4)o3)c[nH]c12	0	0	0	0[12.7 µM]	0	0
Cc1ccc(S(=O)(=O)NCCC(=O)NCC(c2cccs2)N2CCOCC2)cc1 (stereo unspecified)	0	0	0	0	0	0
CC1CCCC(C)N1c1nnc(N)s1 (stereo unspecified)	0	0	0	18µM	0	0
CC(=O)Nc1ccc(NC(=O)[C@@H](NC(=O)c2ccccc2F)C(C)C)cc1	0	0	0	0[2.33 µM]	0	0
SMILES	CtBP-E1A inh	JMJD2A Tudor inh	Six1-Eya2 blk	G9a inh	HP1b chromo inh	BAZ2B inh
COC(=O)[C@]12CCCCC=C1N(Cc1ccc(Cl)cc1Cl)C(=O)[C@H](CC(=O)NCC13CC4CC(CC(C4)C1)C3)C2	0	-	0	-	-	-
CC1CC(C)CN(CC(C)(C)NS(=O)(=O)c2ccccc2)C1 (stereo unspecified)	0	22µM	0	8.9µM	?	50µM
Cc1cccc(CSC(=N)N)c1	0	0	0	0	0	0
CCOC(=O)c1ccc(CN(Cc2ccc(Cl)cc2Cl)S(=O)(=O)c2ccc(F)c(C)c2)cc1	-	0	-	0	0	0
Cc1nc(Nc2ccc(Cl)cc2)cc(-c2ccccc2)n1	-	0	-	0	0	0
CCOC(=O)N1CCN(C(=O)COC(=O)C2CCN(S(=O)(=O)c3c(Cl)cccc3Cl)CC2)CC1	0	0	0	50µM	0	0
CC(=O)C1=C(O)C(=O)N(c2ccc(S(=O)(=O)Nc3nccs3)cc2)C1c1ccc([N+](=O)[O-])cc1 (stereo unspecified)	0	0	0	79µM	0	?
O=c1cnc2cnc(Nc3ccccc3)nc2n1C1CC1	-	-	-	0[0.501 µM]	-	-
COc1ccc(Br)cc1/C(C)=N/NC1=NCCN1	0	0	0	?	0	0
CCOc1ccc(S(=O)(=O)Nc2ccccc2C(=O)NCc2ccco2)cc1	0	0	0	50µM	0	?
Cc1ccc(/C([O-])=C(/C(=S)NCc2ccco2)[n+]2ccccc2)cc1	-	-	-	2.5µM	-	0
COc1ccc(NC(=O)CSC(C)c2nc3ccccc3c(=O)[nH]2)cc1 (stereo unspecified)	0	0	0	-	0	0
O=C(Nc1nc2ccccc2c(=O)s1)c1ccc(F)cc1Cl	0	0	0	71µM	0	0
N#CC1=C(N)OC2=C(C(=O)CCC2)C12CCN(C(=O)OCc1ccccc1)CC2	0	0	0	50.1µM	0	0
Cc1nnc(C)n1/N=C/c1c(O)ccc2ccccc12	-	8.9µM	0	0[2.33 µM]	0	?
COc1cc(CN(C)C)cc(C=O)c1O	0	0	0	-	0	0
CC(=O)c1sc2nc(CSc3nncn3C)[nH]c(=O)c2c1C	0	0	0	0	0	0
CNc1ccc(Br)cc(C(=O)/C=C/c2cccc(OC)c2)c1=O	0	45µM	0	7.9µM	?	45µM
CCN(C(=O)CN(C)S(=O)(=O)c1ccc2c(c1)c(=O)n(C)c(=O)n2C)c1ccc(OC)cc1	-	0	-	0	0	0
Cn1ccc(C(=O)Nc2sc3c(c2C(N)=O)CCCCC3)n1	0	0	0	22.4µM	0	0
Cc1c(-c2nc(-c3ccc(C(C)(C)C)cc3)no2)n(C)oc1=O	0	0	0	-	0	0
O=C(/C=C/c1ccc([N+](=O)[O-])cc1)NCc1ccccn1	0	0	0	0	0	0
C/C(=N\Nc1cc(C(F)(F)F)ccc1Cl)c1ccncc1	0	0	0	40µM	0	0
O=C(c1cccc(F)c1)N1CCN(Cc2ccc3c(c2)OCO3)CC1	0	1µM	0	0[0.501 µM]	?	50.1µM
CC(=O)N1c2ccc(S(=O)(=O)NCC3CCC(C(=O)Nc4ncccc4C)CC3)cc2CC1C (stereo unspecified)	0	0	0	0	0	0
O=C(O)COc1ccc(-c2nccc(-c3ccccn3)n2)cc1	-	0[11.4 µM]	0	?	?	79.4µM
Cc1ccc(NC(=S)/C(=C(\[O-])c2ccc(F)cc2)[n+]2ccccc2)cc1	0	?	0	13µM	?	?
O=C1CNC(=S)N1CCOc1ccccc1	0	0	0	0	0	0

Source: PubChem BioAssay (National Center for Advancing Translational Sciences (NCATS))
